In all, about 360,000 compounds went through this assay and about 460 (0.13%) were called active. Many of the other results were omitted from the sample, so actives are more common in it than they were. A number with no mark means an inactive call.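 How the source made its calls: active means inhibition above the mean inhibition of all tested compounds plus 3 SD (cut at about 73% in these data); inactive means the rest.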
target: Nuclear receptor subfamily 5 group A member 2 (Homo sapiens) (UniProt O00482); test: LRH-1 (NR5A2) inverse agonists, primary screen, cell-based, luminescence, HEK293T, StAR-luciferase reporter (AID 602396); details: LRH-1 transfected, 24 h, at 3.6 µM, active compounds read high;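 further: 0% = DMSO wells and 100% = reporter-only cells lacking LRH-1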
Sequence (O00482 whole entry, looked up): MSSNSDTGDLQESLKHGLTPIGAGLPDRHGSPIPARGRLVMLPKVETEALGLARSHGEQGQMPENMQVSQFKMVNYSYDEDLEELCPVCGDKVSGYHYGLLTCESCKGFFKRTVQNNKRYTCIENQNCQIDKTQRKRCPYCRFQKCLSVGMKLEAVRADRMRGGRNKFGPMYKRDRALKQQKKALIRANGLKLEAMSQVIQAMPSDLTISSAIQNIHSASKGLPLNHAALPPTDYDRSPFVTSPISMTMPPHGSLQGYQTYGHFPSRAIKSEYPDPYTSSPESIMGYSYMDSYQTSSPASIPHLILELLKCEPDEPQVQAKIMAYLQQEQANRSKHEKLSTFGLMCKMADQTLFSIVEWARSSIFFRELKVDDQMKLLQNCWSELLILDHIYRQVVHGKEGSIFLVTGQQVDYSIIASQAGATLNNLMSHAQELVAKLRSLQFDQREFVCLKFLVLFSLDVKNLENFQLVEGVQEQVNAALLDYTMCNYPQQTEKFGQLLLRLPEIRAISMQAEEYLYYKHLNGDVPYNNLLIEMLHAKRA

Row | Compound | inhibition
1 | CN(C)c1ccc(/C=C2\CC3C4CC=C5CC(O)CCC5(C)C4CCC3(C)C2=O)cc1 (stereo not given) | 10.7%
2 | COC(=O)C1=C(c2ccccc2)C[C@@H]2CC[C@H]1N2C(=O)N1CCCCC1 | 8.33%
3 | CN(C)CC1CCCCC1=O (stereo not given) | 15.8%
4 | CC(=O)OC1C2(CC3N4C(=O)C5(CO)SSC4(CC31O)C(=O)N5C)OC(C)C(C)(C)C2=O (stereo not given) | 97.6% (active)
5 | COC1C(O)C(C)OC(OC2CCC3(C=O)C(CCC4C3CCC3(C)C(C5=CC(=O)OC5)CCC43O)C2)C1O (stereo not given) | 104% (active)
6 | NCCc1ccc(S(=O)(=O)F)cc1 | 12.1%
7 | CN(C)C(=O)NC(O)C(Cl)(Cl)Cl (stereo not given) | -10.3%
8 | CC1CCCN1CCC(C(N)=O)(c1ccccc1)c1ccccc1 (stereo not given) | -19.5%
9 | CCN(N=Nc1nonc1OC)c1nonc1OC | 3.32%
10 | Cc1ccc2c(c1)C1CN(C)CCC1N2C(=O)Cn1nnc(-c2ccccc2F)n1 (stereo not given) | -20.9%
11 | COc1ccc(NC(=O)N2Cc3ccccc3-n3nncc3C2)cc1 | -12.7%
12 | CC(C)n1c(=O)c(C=Nc2ccc(Br)cc2)c(O)n(Cc2ccco2)c1=O | 5.59%
13 | CCOC(=O)C(O)(c1ccc(NC(=O)c2ccco2)c(OC)c1)C(F)(F)F (stereo not given) | 15%
14 | CC1=CC(=Cc2sc3ccccc3[n+]2C)C=C(C)O1 | 80.7% (active)
15 | COCCNC(=O)CN1C2CCC1CC(O)(c1cccnc1)C2 (stereo not given) | 17.3%
16 | CN(C)C(=O)Oc1ccc(NC(=O)N2CCOCC2)cc1 | 10.7%
17 | COc1ccccc1N=C1SCCCN1C | 11.8%
18 | CCC(C)(O)C(=O)OC1C(=O)OC2CC3C(C)=CC(=O)C(O)C3(C)C3C4(O)OCC23C1C(C)C4O (stereo not given) | 98.4% (active)

Row | Compound | inhibition
19 | NCC(O)c1ccc(O)cc1 (stereo not given) | -5.8%
20 | Clc1cccc(Cl)c1Cl | 2.81%
21 | Cc1ccc(-c2nc3ccccc3c(=O)n2-c2ccc(Br)cn2)cc1 | -1.48%
22 | CC(=O)N1CN2CN(C(C)=O)CC(C(=O)c3ccc(Br)cc3)(C2)C1 | -11.4%
23 | CCC(C)n1c(O)c(/C=N/Nc2nc3c(c(=O)n(C)c(=O)n3C)n2C)c(=O)[nH]c1=S (stereo not given) | -7.02%
24 | COc1ccc(C(=O)CC2C(=O)N(C)C(=O)N(C)C2=O)cc1 | -5.13%
25 | CCOC(=O)CNC(=O)N1Cc2cc(N3CCCCC3)ccc2-n2nncc2C1 | 6.84%
26 | COc1ccc(-c2nn(CCC#N)cc2C(=O)Nc2ccc(C(C)=O)cc2)cc1 | 17.1%
27 | Cc1cc(OCc2cc(C(=O)O)oc2C)c2c3c(c(=O)oc2c1)CCCC3 | 15.5%
28 | CCOc1ccc(-c2cc(C)[n+](CCN(CC)CC)c(-c3ccc(OCC)cc3)c2)cc1 | 86.7% (active)
29 | CCCCCCCCCCCCn1ccc(=N)cc1 | 84.1% (active)
30 | O=C1C2(Cl)C3(Cl)C4(Cl)C(Cl)(Cl)C5(Cl)C3(Cl)C1(Cl)C5(Cl)C24Cl (stereo not given) | 0.27%
31 | COC(=O)C1=C(c2ccc(F)cc2F)C[C@@H]2CC[C@H]1N2C(=O)NC1CC1 | 20.8%
32 | CCNc1nc2[nH]c(=O)c3c(c2s1)OC(N)=C(C#N)C3c1cccs1 (stereo not given) | -2.41%
33 | O=[N+]([O-])c1ccc(C2C3C(c4ccccc4)=NC4(CCCCC4)N32)cc1 (stereo not given) | 22.7%
34 | CCOP(=S)(OCC)SCOC(=O)NCC(=O)OC | -13.1%
35 | C[C@]12CC[C@H](O)C[C@H]1CC[C@@H]1C2CC[C@]2(C)[C@@H](C3=CC(=O)OC3)[C@@H](O)C[C@]12O (stereo not given in full) | 88.6% (active)
